# From PubChem
# GLP1R ag: qHTS of GLP-1 Receptor Agonists; Glucagon-like peptide 1 receptor (Homo sapiens), P43220; HEK293 GLP-1R CRE-luciferase, luminescence, 4-6 h; cells express a hypersensitive GLP-1R form; Potency, µM (doses to about 45.6 µM), without a hit: at the highest dose activation, actives largely listed as activators; 380,000 compounds, 0.007% hits; further: potency means the concentration at half of the fitted maximal effect; % of control where 0% means no effect
# GLP-1R inv ag: qHTS of GLP-1 Receptor Inverse Agonists (Inhibition Mode); Glucagon-like peptide 1 receptor (Homo sapiens), P43220; HEK293 GLP-1R CRE-luciferase, luminescence, 24 h; GLP-1R form is constitutively active; Potency, µM (highest dose often 38.3 µM), inactives show at the top dose activity change, negative = inhibition, actives largely listed as inhibitors; 410,000 compounds, 1.6% hits; further: potency means the concentration at half of the fitted maximal effect; on the % scale 0 is the no-effect control and ±100 the full control effect; nearly all actives have a fitted effect of over 55% in size
#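 Readout was luciferase luminescence, measured 12 min after detection reagent at room temperature. Beforehand, GLP-1R reporter HEK293 cells had sat 12 h, then received compounds for 24 hr at 37 deg C.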
# DRD3 antagonist: qHTS of D3 Dopamine Receptor Antagonist: qHTS | D3R cells, DiscoveRx beta-arrestin luminescence, antagonist mode; stronger effect = lower value | max response, negative = inhibition, % | D(3) dopamine receptor (Homo sapiens), P35462 | 360,000 compounds, 2.5% hits; in the data active means max response below about -50%; inconclusive means no clear call, values can overlap the other calls; further: on the % scale 0 is the no-effect control and ±100 the full control effect
# Target sequence (P35462 whole entry, looked up): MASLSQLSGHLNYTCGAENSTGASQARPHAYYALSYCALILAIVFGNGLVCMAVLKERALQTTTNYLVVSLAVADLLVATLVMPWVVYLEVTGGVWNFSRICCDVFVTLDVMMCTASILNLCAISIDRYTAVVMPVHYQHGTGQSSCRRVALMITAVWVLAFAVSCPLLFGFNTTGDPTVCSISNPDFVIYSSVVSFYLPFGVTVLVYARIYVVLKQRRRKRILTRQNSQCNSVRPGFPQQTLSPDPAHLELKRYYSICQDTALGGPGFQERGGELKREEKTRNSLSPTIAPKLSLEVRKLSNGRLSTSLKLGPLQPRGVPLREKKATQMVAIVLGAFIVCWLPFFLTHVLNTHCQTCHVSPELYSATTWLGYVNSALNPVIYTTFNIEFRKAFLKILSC
#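 Cells expressing the human receptor were seeded at 1500 cells/well, incubated overnight at 37 degrees C in 5% CO2, then exposed to library compounds with dopamine controls for 90 minutes at 37 degrees C before luminescent detection.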
# DRD3 agonist: qHTS of D3 Dopamine Receptor Agonist: qHTS; 410,000 compounds, 0.58% hits; AID 652048, 2013; D3R DiscoveRx beta-arrestin cells, luminescence, 90 min; max activation, %; in the data active means max activation above about 30%; further: 0% is about no effect
#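 Cells at 1500/well, incubated overnight, then treated with pinned compounds (dopamine as control) for 90 min at 37 degrees C. DiscoveRx reagent added for 30 - 60 minutes at room temperature; luminescence read.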
# An asterisk follows results filed as active; ? = inconclusive; · = not tested or not shown; ! = not active in a repeat. Rows were chosen to be rich in hits. Some 4.3% of all compounds tested hit in one or more screens of this group. Unless noted, the call rests on the fitted dose curve; in most records, active means well fitted curve in the direction sought with a large enough effect; inconclusive means small, poorly fitted or top-dose-only effect, or another doubt; inactive means no such curve, though single readings can be large; an effect the other way counts as inactive or inconclusive.
SMILES,GLP1R ag,GLP-1R inv ag,DRD3 antagonist,DRD3 agonist
COC(=O)c1ccccc1NC(=O)Nc1ccc(C(=O)N2CCCC2)cc1,-10%,?,27,19
Cc1ccc(S(=O)(=O)N2CCC(C(=O)NCCc3ccc(S(N)(=O)=O)cc3)CC2)cc1,-7%,3%,12,37*
CC(=O)C1=C(C)Nc2ncnn2C1c1ccc(F)cc1 (stereo not given),-5%,7%,-18,3
COc1ccc(-c2nnc(SCC(=O)Nc3ccc(F)cc3)s2)cc1,·,7%,·,-9
S=C(NCc1ccccc1)N1CCN(Cc2ccc3c(c2)OCO3)CC1,16%,-34%,5,-5
COc1ccc2cc(-c3cc(C(=O)O)c4ccccc4n3)ccc2c1,-20%,2.2µM*,?,6
Cc1cc(C(=O)CSc2nc3ccccc3[nH]2)c(C)n1CC1CCCO1 (stereo not given),-4%,4µM*,79,19
CCOc1ccc(C(=O)NCC(c2cccs2)N(C)C)cc1OCC (stereo not given),2%,0%,-59*,-7
O=[N+]([O-])c1ccc(S(=O)(=O)N2CCN(C3CCN(Cc4ccccc4)CC3)CC2)cc1,0%,?,?,-7
CCc1cc(C(=O)N2CCc3c([nH]c4ccccc34)C2c2ccc(OC)cc2F)no1 (stereo not given),10%,?,-4,-1
O=C(NCCc1ccccc1)C1(c2ccccc2)CCCC1,0%,?,-2,-4
CCOc1cccc(-c2nnc3sc(COc4ccccc4)nn23)c1,-4%,-2%,22,38*
CCC(C)c1ccc(O)c(NC(=O)c2cccnc2)c1 (stereo not given),-3%,5%,20,-4
CCc1nnc2c3ccccc3nc(Nc3cc(C)cc(C)c3)n12,·,13%,·,-5
O=S(=O)(c1ccccc1)c1nnn2c1nc(NC1CCCCCC1)c1sccc12,·,12%,·,7
CCc1c(C)c2ccc(O)c(CN3CCCC3)c2oc1=O,2%,3%,-15,-19
O=C(CSc1nc2ccccc2c(=O)n1CCC(=O)NC1CCCCC1)Nc1ccccc1Cl,·,5%,·,-9
C/C(=C\c1ccccc1)CN1CCN(c2cccc(Cl)c2)CC1,-5%,-10%,-137*,-18
COc1ccc(CCNC(=O)CCc2cn(Cc3ccc(C)cc3)c3ccccc23)cc1OC,·,?,·,5
Cc1ccc(C(C)C)c(OCC(=O)NNC(=O)Nc2ccccc2)c1,6%,?,1,3
Cc1ccc(-n2c(O)c(/C=N/n3cnnc3)c3ccccc3c2=O)cc1,0%,-7%,-109*!,7
COc1ccc(-c2onc(C)c2C)cc1S(=O)(=O)NCc1ccco1,·,-10%,·,-4
CCc1cccc(CC)c1NC(=O)CN(CC(=O)O)CC(=O)O,5%,-1%,1,-6
O=[N+]([O-])c1nccn1CO[C@@H](CO)[C@H](O)CO,9%,·,·,-4
CCn1cnnc1SCC(=O)c1c(N)n(C2CC2)c(=O)[nH]c1=O,-5%,1%,-3,0
SMILES,GLP1R ag,GLP-1R inv ag,DRD3 antagonist,DRD3 agonist
COc1cccc(/C=N/Nc2ncnc3scc(-c4ccccc4)c23)c1OC,?,?,42,36*
CCn1cc(S(=O)(=O)c2cccc(C)c2)c(=O)c2cc(F)c(N3CCN(c4ccccc4)CC3)cc21,·,-18%,·,2
COCCCNC(=O)CC[C@H]1O[C@@H](n2cnc3c(NC(=O)c4ccccc4)ncnc32)[C@H](O)[C@@H]1O,0%,15%,9,5
COc1ccc(-c2nsc(NC(=O)c3oc4ccccc4c3C)n2)cc1,·,11%,·,3
COc1ccccc1C(=O)N(Cc1ccccc1)c1ccc(C)cc1,-3%,?,16,-8
c1ccc(CC[C@@H]2CC[C@@H](CCc3ccccc3)N2)cc1,-2%,3%,-88*,-14
COc1ccc(C(C(=O)NC2CCCC2)n2c(C3CCN(C(C)=O)CC3)nc3ccccc32)cc1 (stereo not given),·,9%,-50*,-8
COc1ccc(C(C[N+](=O)[O-])c2c(-c3ccccc3)cc3ccccn23)cc1OC (stereo not given),1%,6%,?,-7
CCOc1ccc(Br)cc1S(=O)(=O)Nc1ccc(C(=O)Nc2ccc(C)cc2)cc1,-3%,?,24,0
CCN(CC)C(=O)C1CCN(S(=O)(=O)c2c(C)noc2/C=C/c2cccc(OC)c2)CC1,·,10%,·,4
CCOC(=O)C1=C(Cc2ccc(OC)cc2)C(=O)c2ccccc2C1=O,-17%,0%,-71*,-35
Cc1ccc(-n2c(=O)c3c(c4cc(C)ccc4n3C)n(CC(=O)Nc3cc(C)cc(C)c3)c2=O)cc1,·,11%,·,-8
CCCCN1CC(COCc2ccccc2)Oc2cccc(Oc3cc(C)c(C)c(C)c3)c2S1(=O)=O (stereo not given),-2%,2.8µM*,-5,-8
OC1(c2ccccc2)CC(c2ccccc2)c2ccccc2O1 (stereo not given),1%,11µM*,5,73*
Cc1cc(C)c(NC(=O)C2CCN(S(=O)(=O)c3c(C)noc3/C=C/c3ccccc3F)CC2)c(C)c1,·,-2%,·,3
CCOC(=O)C1(CCOc2ccccc2)CCN(Cc2ccc3c(c2)OCCO3)CC1,12%,?,-56*,0
Cc1noc(C)c1COC(=O)c1cccc(S(=O)(=O)N2c3ccccc3CC2C)c1 (stereo not given),3%,14µM*,-29,-3
Cc1ccc([N+](=O)[O-])cc1N(CC(=O)Nc1ccc(S(=O)(=O)Nc2cccc(C(F)(F)F)c2)cc1)S(C)(=O)=O,-20%,1µM*,?,-22
CCc1ccc(S(=O)(=O)Nc2cc3c(cc2C)n(C)c(=O)c(=O)n3C)cc1,·,13%,·,5
COc1ccccc1NC(=S)NC1CCCCCCCCCCC1,-5%,?,-79*,-8
COc1ccc(-n2ncc3c(NC4CCCC4)ncnc32)cc1,·,7.9µM*,·,-18
Cc1ccc(CN(C)C(=O)c2ccccc2Sc2ccccc2C#N)cc1,6%,10µM*,-9,-2
O=C1[C@@H]2Cc3c([nH]c4ccccc34)C(c3ccccc3)N2C(=O)CN1C1CCN(Cc2ccccc2)CC1 (stereo not given in full),0%,2.2µM*,-11,-15
S=C(N/N=C/c1ccccc1Cl)Nc1ccccc1,12%,?,-64*,-34
Nc1c(Cl)cc(-c2csc(N3CCCC3c3nc4cc(Cl)c(N5CCCCC5)cc4n3CCCO)n2)cc1Cl (stereo not given),-4%,-18%,0,-12
